Source: PubChem BioAssay (NCATS)
Records with an inconclusive call do not appear. Where a call stands in place of a potency, no number is given. Activity calls are given as the source filed them. Calls come from the whole dose curve; as a rule, active = well fitted curve in the direction sought with a large enough effect; inconclusive = small, poorly fitted or top-dose-only effect, or another doubt; inactive = no such curve, though single readings can be large; an effect the other way counts as inactive or inconclusive.

Molecular target: Guanine nucleotide-binding protein G(i) subunit alpha-1 (Homo sapiens) (UniProt P63096)
Test: qHTS Assay for Inhibitors of RGS12 GoLoco Motif Activity (Green Fluorophore) (AID 879)
Settings: Galphai1/FITC-RGS12 GoLoco peptide, fluorescence polarization; series mostly up to 57.1 µM
How it was run: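 A drop in FITC polarization marked displacement of the FITC-tagged RGS12 GoLoco peptide (10 nM) from Gαi1 (50 nM). Compounds were incubated 10 min at room temperature in Tris pH 7.5 buffer containing 150 mM NaCl, 0.1 mM GDP and 0.05% NP40; unlabeled peptide titration served as control.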
Potency is the fitted concentration of half-maximal effect.

Sequence of Guanine nucleotide-binding protein G(i) subunit alpha-1 (Homo sapiens) (P63096 whole entry, looked up): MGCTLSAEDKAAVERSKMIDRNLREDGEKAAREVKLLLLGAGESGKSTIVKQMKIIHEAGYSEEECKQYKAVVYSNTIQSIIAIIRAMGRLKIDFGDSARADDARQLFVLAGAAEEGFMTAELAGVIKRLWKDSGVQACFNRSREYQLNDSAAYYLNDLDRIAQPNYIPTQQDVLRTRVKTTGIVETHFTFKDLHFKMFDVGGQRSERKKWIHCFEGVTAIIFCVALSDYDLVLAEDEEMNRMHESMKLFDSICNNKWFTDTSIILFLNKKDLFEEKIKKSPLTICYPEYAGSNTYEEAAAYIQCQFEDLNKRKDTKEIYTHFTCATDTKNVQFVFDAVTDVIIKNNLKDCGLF

Row | SMILES | Potency
1 | C[N+](C)(C)CC=O | inactive
2 | CC[N+](CC)(CC)CC(=O)Nc1c(C)cccc1C | inactive
3 | Nc1nc2ccc(Cl)cc2c2nc(-c3ccco3)nn12 | inactive
4 | Cn1c(=O)c2[nH]c(-c3ccc(S(=O)(=O)O)cc3)nc2n(C)c1=O | inactive
5 | Cn1ccnc1 | inactive
6 | CC(=O)N[C@@H](Cc1c[nH]c2ccccc12)C(=O)OCc1cc(C(F)(F)F)cc(C(F)(F)F)c1 | inactive
7 | O=C(O)C1=CC(=C(c2ccc(O)c(C(=O)O)c2)c2ccc(O)c(C(=O)O)c2)C=CC1=O | 15.8 µM (active)
8 | COc1cc(CC(=O)O)ccc1O | inactive
9 | NCCCCN=C(N)N | inactive
10 | O=C(O)Cc1c[nH]c2ccc(O)cc12 | inactive
11 | Cc1ccc2c(c1)C(N1CCN(C)CC1)=Nc1cccnc1N2 | inactive
12 | OC1(c2ccc(Cl)cc2)CCN(Cc2c[nH]c3ccccc23)CC1 | inactive
13 | N[C@@H](Cc1ccc(O)c(I)c1)C(=O)O | inactive
14 | N[C@@H](Cc1c[nH]c2ccccc12)C(=O)O | inactive
15 | CCCCCCCCCCCCCCC[C@H](O)[C@H](N)CO | inactive
16 | NCCNS(=O)(=O)c1cccc2c(Cl)cccc12 | inactive
17 | C#CCn1c(=O)c2c(ncn2C)n(C)c1=O | inactive

Row | SMILES | Potency
18 | COc1cc(CNC(=O)CCCCCCC(C)C)ccc1O | inactive
19 | COc1ccccc1N1CCN(CCCNc2c(C)c(=O)n(C)c(=O)n2C)CC1 | inactive
20 | CCCCCCCCCCCCCCSCC(=O)O | inactive
21 | O=C1Nc2ccc(I)cc2/C1=C/c1cc(Br)c(O)c(Br)c1 | inactive
22 | N=C(N)c1ccccc1 | inactive
23 | CCCn1c(=O)c2[nH]c(-c3ccc(S(=O)(=O)O)cc3)nc2n(CCC)c1=O | inactive
24 | CCC(=O)N1CCN(C(=O)c2ccccc2)CC1 | inactive
25 | COc1ccc(NC(=O)c2ccc(-c3ccc(-c4noc(C)n4)cc3C)cc2)cc1N1CCN(C)CC1 | inactive
26 | O=C(O)C1=CCNCC1 | inactive
27 | CC(N)=O | inactive
28 | CCCc1c(OCCCOc2ccc(OCC(=O)O)cc2)ccc(C(C)=O)c1O | inactive
29 | NC(N)=[N+]1CCc2ccccc2C1 | inactive
30 | CCCC(=O)NCCc1c2n(c3ccc(OC)cc13)CCCc1ccccc1-2 | inactive
31 | COc1ccccc1N1CCN(CCN(C(=O)c2ccc(F)cc2)c2ccccn2)CC1 | inactive
32 | O=C(O)C1=CCCN(CCON=C(c2ccccc2)c2ccccc2)C1 | inactive
33 | N#Cc1cc2nc(O)c(O)nc2cc1[N+](=O)[O-] | inactive
34 | CC[C@@H]1Cc2cc(O)ccc2C2=C1c1ccc(O)cc1C[C@H]2CC | inactive

Molecular target: Cytochrome P450 2C9 (Homo sapiens) (UniProt P11712)
Test: qHTS Assay for Inhibitors and Substrates of Cytochrome P450 2C9 (AID 883); note: nearly all actives have a fitted effect of over 60% in size
Settings: recombinant CYP2C9, luciferin-H luminescence, 60 min; series mostly up to 57.1 µM
How it was run: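 10nM CYP2C9 + 100uM Luciferin-H (=KM), 25mM KPO4; cpd 10 min 37C; NADPH regen, 60 min 37C; stop/detect with P450 Glo-Buffer 20 min; luminescence. Norm. to 57uM sulphaphenazole as full inhibition.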

Sequence of Cytochrome P450 2C9 (Homo sapiens) (P11712 whole entry, looked up): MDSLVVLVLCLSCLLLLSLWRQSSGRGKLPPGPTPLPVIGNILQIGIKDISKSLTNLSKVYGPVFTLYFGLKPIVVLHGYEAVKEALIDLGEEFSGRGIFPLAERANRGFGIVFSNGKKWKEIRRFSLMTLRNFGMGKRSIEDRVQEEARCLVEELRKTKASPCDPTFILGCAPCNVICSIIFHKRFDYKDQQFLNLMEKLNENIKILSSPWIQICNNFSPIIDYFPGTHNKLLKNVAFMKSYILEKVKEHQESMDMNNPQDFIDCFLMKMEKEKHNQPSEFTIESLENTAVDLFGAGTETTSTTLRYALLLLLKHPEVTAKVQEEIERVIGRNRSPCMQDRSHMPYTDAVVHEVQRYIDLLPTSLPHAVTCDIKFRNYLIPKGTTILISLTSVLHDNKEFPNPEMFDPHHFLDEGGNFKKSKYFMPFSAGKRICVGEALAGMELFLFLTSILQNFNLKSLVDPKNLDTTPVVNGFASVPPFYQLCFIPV

Row | SMILES | Potency
35 | CC[N+](CC)(CC)CC(=O)Nc1c(C)cccc1C | inactive
36 | CC(=O)N[C@@H](Cc1c[nH]c2ccccc12)C(=O)OCc1cc(C(F)(F)F)cc(C(F)(F)F)c1 | 12.6 µM (active)
37 | O=C(O)Cc1c[nH]c2ccc(O)cc12 | inactive
38 | OC1(c2ccc(Cl)cc2)CCN(Cc2c[nH]c3ccccc23)CC1 | inactive
39 | COc1ccc(NC(=O)c2ccc(-c3ccc(-c4noc(C)n4)cc3C)cc2)cc1N1CCN(C)CC1 | 7.94 µM (active)
40 | N#Cc1cc2nc(O)c(O)nc2cc1[N+](=O)[O-] | inactive
